# In the supplement of paper PMC6555819:
# Columns and labels:
# Experiment in all cases: PBM binding z-score (relative to random genomic background probes); higher = stronger binding; sequences stand for … in GC…GCGATTGACAGCGTAGAATGAAGG
# [1] = system: RARb homodimer (NR concentration 270 nM)
# Method in brief: (§1)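 Binding z-scores were set against random background probes. The data came from custom Agilent 4×180K protein-binding microarrays carrying double-stranded probes with 34-nt variable regions, incubated 1 h with ligand-free nuclear receptor dimers. Partner-specific antibodies detected binding, and scanned fluorescence was regression-normalized.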
# [2] = system: RARg:RXRa (NR concentration 270 nM, RXRa partner concentration 90 nM)
# Method in brief: as §1
# [3] = system: RARg homodimer (NR concentration 270 nM)
# Method in brief: as §1
# [4] = system: RXRa DBDmut IVT, anti-RXR (DBD mutation: RXRa K156A/R161A, NR concentration 90 nM)
# Method in brief: as §1
# [5] = system: RXRa homodimer (NR concentration 180 nM)
# Method in brief: as §1
# [6] = system: THRa:RXRa (NR concentration 90 nM, RXRa partner concentration 90 nM)
# Method in brief: as §1
# [7] = system: THRa homodimer (NR concentration 90 nM)
# Method in brief: as §1
# [8] = system: VDR homodimer (NR concentration 270 nM)
# Method in brief: as §1
Sequence,PBM binding z-score [1],PBM binding z-score [2],PBM binding z-score [3],PBM binding z-score [4],PBM binding z-score [5],PBM binding z-score [6],PBM binding z-score [7],PBM binding z-score [8]
CCTTACGGGTCACTGACAGGTTACAGCATTTGGA,3.43,6.18,4.87,1.94,5.36,3.08,0.386,1.01
CAAACTAGGTAACAGAGGTCAAAGTCCGTGCGTA,4.45,5.28,4.28,2.34,6.18,4.1,1.95,4.49
CAAACTATGTCAAAGGTCAAAGTCGAGCCAACCA,5.04,7.01,6.39,1.75,8.43,3.81,1.14,2.88
AGAACCAGGGCACGCTGAGTTGATAGCAGAGTAG,0.548,0.797,1.19,-0.0403,0.657,0.883,-0.00671,0.466
TCTTGTAGATCAATAGAGGTTAAGATAGTGCGCT,1.21,0.947,0.501,0.749,1.75,2.51,-0.429,0.0861
GCTATTAGATGAAAGGGCAACCGAATGATTCTCG,1.76,0.991,1.24,0.654,1.17,0.435,-0.425,-0.071
TCTTGTAGATCAACAGGAGGTTACGAAAGATCGA,0.979,1.06,0.394,0.347,1.19,1.5,-0.205,0.0245
CCAGACAGGTGAGAAGGTAACTCGGCCTCGATTA,0.583,0.465,0.269,0.0522,0.351,0.364,0.256,-0.0946
AGAACGAGGGCACGCTGAATTGATAGCAGAGTAG,0.888,1.78,2.36,1.73,1.18,1.53,-0.215,0.542
TAGCCTAGGTCAGATCGGGCTAGTATACGCTATA,1.59,2.48,3.26,-0.66,1.34,3.37,-0.538,-0.698
AGAATGAGGTTATTCAGATCAGGGAATTGCGGTC,0.905,1.51,1.13,2.35,2.13,2.51,0.965,1.53
CAAACTACGTCAAGAGGTCAAAGTCCGCTTCCCG,4.32,5.45,4.73,2.5,6.72,3.72,1.78,4.48
CGTCCAAGGTCATAGGATGTCAGTGAAGACAGAT,4.04,5.95,6.37,3.93,6.11,4.28,2.46,3.2
CTACCAAGGTGAACAAGGTGGTTGATTACTATTC,0.848,0.716,0.76,0.305,0.617,1.7,0.798,-0.122
TCTTGTTGATCAATAGAGGTTAAGAAAGTGCGCT,1.09,0.58,0.28,0.766,1.48,1.58,-0.22,0.411
GCGACTGGGGCATCAGCAGGTCACCATAACTTAA,3.25,3.79,2.47,-0.121,2.14,3.02,1.44,0.619
CTTCAAAGTTCAAGGTAACGTAACAGAAAGCAGC,3.62,5.19,6.14,4.34,4.62,2.96,1.34,3.44
CGTCCAAGGTCAAAGGTCAGTGAGGAGATGACGG,5.41,8.78,8.47,3.92,10.4,4.81,2.98,4.41
CCTATTAGTTGACCATAATGGCAACCGAAGCTCG,0.786,0.589,0.606,0.918,0.421,0.384,0.631,1.12

Sequence,PBM binding z-score [1],PBM binding z-score [2],PBM binding z-score [3],PBM binding z-score [4],PBM binding z-score [5],PBM binding z-score [6],PBM binding z-score [7],PBM binding z-score [8]
CGAACTAGGTCCAGGACAGTGAATCTCCGCACGC,-0.206,-0.326,-0.183,0.703,-0.387,0.749,0.778,0.133
TCTAGTTGGTCAAAGGTGACACACTCGAAATGCG,2.21,2.9,1.95,1.03,3.06,1.7,0.635,0.44
CGTCCAAGGTCAAATGTCAGTGAAGAGATGACGG,4.41,6.58,7.15,3.82,6.77,4,2.21,2.75
TCTATTAGTTGAAGGGCAAGCGACGAGTCCGTTT,1.28,0.558,0.708,1.59,0.725,0.196,0.0509,1.23
CAAACTAGGTCACATAGGTCAAAGTCCGTGCGTA,4.67,5.93,6.3,2.56,5.67,4.09,1.78,3.91
CCTAGCAGGCCAATATGGGTCACTCAAGGCTTGA,2.09,1.38,1.31,-0.181,1.36,2.5,-0.509,-0.211
TCTTGTAGATCAGCAGCTTAAGAAAGCTGGCCAA,-0.684,-0.435,-0.915,0.258,-0.355,-0.626,-0.605,-0.685
TGAATGAGTTTAAAGATCAGGGAACGTGGCGTCG,-0.301,0.427,0.222,3.12,0.84,-0.0905,-0.483,2.88
GCTTGCGGGTCAAAGGTTATAGCATGAATAGAAT,2.73,6.3,4.14,2.1,8.79,3.83,-0.22,0.927
TCATATAGGTAAAGGAGAAAGTCGAACGATATGA,-0.643,0.547,0.358,0.825,0.676,-0.227,-0.866,-0.11
ATCTATAGGTAACCAAGTTCAGTGAATGCCGAAC,1.42,0.853,0.891,1.04,0.806,1.05,0.378,2.84
TCTTGTAGATCAAAGGTTAAAAAAGCCGAAGCCT,1.22,1.79,0.557,0.941,3.35,1.44,-0.334,0.177
ATCTCTAGGTAGCCAAGTTCAGTGAATGCCGAAC,0.866,0.375,0.381,0.591,0.0776,0.48,0.337,2.15
TCTCGGAAGACACGAAAGGTCAGAGCTCGACATC,4.18,4.01,4.27,1.06,4.27,2.58,0.266,0.21
GTACCAAGTTGAATAGGTCGTTGATGAGTAGGCG,0.758,0.982,0.525,0.103,0.719,0.151,-0.492,0.477
ACAGACAGGTGATGAAGGTACCTCAGGCTATCAT,-0.181,0.158,0.411,-0.579,0.4,0.509,-0.21,-0.451
CGAACGAGGGCATGAGTTGATTGCAAATGCCGAT,0.769,1.29,1.48,2.73,0.985,1.22,-0.209,1.94
CAAACTAGGTCAAAGGTCACAGTCGAGCCAACCA,5.31,8.75,7.36,2.94,9.91,5.02,2.38,2.73
ATCTCTAGGTAAGACGCAGTTCAGTGAAGAACGC,0.117,0.165,0.097,0.0393,-0.00227,0.223,-0.325,0.544

Sequence,PBM binding z-score [1],PBM binding z-score [2],PBM binding z-score [3],PBM binding z-score [4],PBM binding z-score [5],PBM binding z-score [6],PBM binding z-score [7],PBM binding z-score [8]
ATGGAAAGGTCGACGAGGTGAGTATACACCGTTT,3.01,4.09,4.05,0.942,4.19,3.7,0.967,0.927
CGTCCAAGGTCAGAGAGGTCAGCGAATGCCGAGT,5.53,6.82,7.65,3.12,6.52,4.47,2.86,5.7
CATCCAGGGTCAGCTAGGCCAGAGTAGGGACGGC,3.29,4.74,4.96,1.35,4.41,3.18,1.34,1.51
GGAACGAGGGCATTGGAGTTGATAGCATGGCGAT,1.04,1.13,1.42,2.75,0.72,1.9,-0.24,2.58
CCTGCTAGGTCAATGGTCAGCTTAAGCAGCTCGC,3.14,3.62,4.2,2,2.25,2.31,0.712,0.066
AATACAGGGTCAGTAGGCCAGAGTAGGTACGAAT,3.07,4.31,4.31,1.86,3.73,2.38,0.554,1.72
GCTATTAGTTGAAAGAGCAACCGAATGATTCTCG,-0.533,-0.181,0.242,0.464,0.226,-0.376,-0.896,-0.22
ATCTCTAGGTAAAGATTGTTCAGTGAATGCAAAT,0.0182,-0.0248,0.361,0.286,-0.291,0.472,0.375,0.0196
TCTCGGAGGACACGAAAGTCAGAGCTTTCCAGAG,0.384,0.378,1.08,0.647,-0.0691,1.21,0.236,-0.621
TCTATTAGTTGATTAGGGCCACCGAAACAGCGGA,0.67,0.31,0.582,1.19,0.411,1.09,0.613,0.435
GCTTACGGGTCAAAGGTTCTAGCATGAATAGAAT,2.69,5.33,4.79,2.09,7.13,2.7,-0.332,1.55
TAGCCTAGGTCAGATCGGCCCAGTATACGCTATA,1.84,2.5,3.35,-0.434,1.35,1.98,-0.12,-0.474
TGAATGAGGTTGAAGATCAGGGAACGTGGCGTCG,-0.485,0.258,0.179,-0.182,0.787,0.467,-0.42,-0.192
TAGCCTAGGTGATTCAGGGGCCAGTATAGAAAGC,0.919,0.914,0.0636,-0.561,-0.089,0.651,-0.0483,-0.15
TAGCCTAGGTCATGCGTGCCAGTATAGTGTCGGC,3.14,3.78,3.75,0.805,2.85,2.96,1.22,0.552
TCTAGTTGGTCAAAGGTCCCACACTCGAAATGCG,1.47,1.55,1.05,1.26,1.75,0.71,0.58,0.39
GTACCAAGGTGAATAGGTCGTTCATGAGTAGGCG,1.96,2.67,1.47,0.154,1.99,1.78,0.565,0.67
CTCAAAAGGTCGGTTGAGGTGAGTATACGGATAA,2.58,2.78,2.85,0.765,2.66,5.22,1.15,0.384
TCATATAGGTAAATGCTAGGTGAAAGTACGATCT,0.7,0.683,0.548,1.67,1.26,1.6,0.701,0.431
